# Assay outcomes as filed in PubChem.
# DT40 TDP1 no CPT: qHTS for Inhibitors of human tyrosyl-DNA phosphodiesterase 1 (TDP1): qHTS in cells in absence of CPT. Potency, µM (series often up to 46.2 µM), for the others: top-dose activity change, negative = growth inhibition, actives largely listed as inhibitors. 420,000 tested, 15% active. AID 686978, 2013. DT40 Tdp1-/- hTDP1 cells, no CPT, ATP luminescence, 48 h; note: nearly all actives have a fitted effect of over 55% in size
#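 Readout: luminescence from CellTiter-Glo after 30 min in the dark at RT. Cells: DT40 Tdp1-/- with stable hTDP1, 400/well. Exposure: compounds alone, ≥48 hr, 37 °C.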
# Gal4-VP16 FLuc: inhibits Gal4-VP16 luciferase reporter, ROR gamma counter-screen. AID 2546. 310,000 tested, 3.5% active. Drosophila S2 Gal4-VP16 UAS-luciferase, luminescence, 20 h. Potency, µM (series often up to 53.6 µM), for inactives: top-dose activity, negative = inhibition, hits mostly inhibitors;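 note: Gal4-VP16 expression switched on by copper sulfate through the metallothionein promoter; nearly all actives have a fitted effect of over 50% in size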
# RORgamma inh: blocks mouse ROR gamma transcriptional activity; P51450; Drosophila S2 Gal4-RORgamma UAS-luciferase reporter, 20 h; Potency, µM (top dose mostly 53.6 µM), for inactives: at the highest dose activity change, negative = inhibition, hits mostly inhibitors; 310,000 tested, 5.4% active; note: nearly all actives have a fitted effect of over 60% in size
# Target sequence (P51450 whole entry, looked up, the tested form may be a part): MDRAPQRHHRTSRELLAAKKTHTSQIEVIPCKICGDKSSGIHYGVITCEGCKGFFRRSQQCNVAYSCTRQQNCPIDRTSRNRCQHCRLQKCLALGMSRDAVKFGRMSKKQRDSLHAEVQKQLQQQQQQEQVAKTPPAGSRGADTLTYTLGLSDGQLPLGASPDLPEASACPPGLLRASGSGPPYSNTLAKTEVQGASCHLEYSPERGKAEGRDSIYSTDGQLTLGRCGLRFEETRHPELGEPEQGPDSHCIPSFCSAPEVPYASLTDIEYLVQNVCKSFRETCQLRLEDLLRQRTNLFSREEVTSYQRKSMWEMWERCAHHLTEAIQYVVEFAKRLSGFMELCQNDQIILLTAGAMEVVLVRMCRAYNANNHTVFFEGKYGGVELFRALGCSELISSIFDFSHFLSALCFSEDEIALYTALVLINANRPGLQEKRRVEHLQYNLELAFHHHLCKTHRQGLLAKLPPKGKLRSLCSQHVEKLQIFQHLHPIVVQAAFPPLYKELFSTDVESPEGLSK
#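 In this cell-based reporter format, copper sulfate (700 uM final) drives Gal4–ROR gamma fusion expression from a metallothionein promoter in Drosophila Schneider cells; compounds preincubated 1 hr, reporter read after 20 hr at ambient temperature.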
# ELG1 DNA repair: blocks ELG1-dependent DNA repair in HEK293T cells; 330,000 tested, 2.3% active; HEK293T ELG1-luciferase reporter, luminescence, 16 h; DNA damage induced by 5-fluorouridine; Potency, µM (highest dose often 46.1 µM), without a hit: top-dose activity change, negative = inhibition, most hits filed as inhibitors; note: nearly all actives have a fitted effect of over 55% in size
#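 Reporter activity after DNA damage by 5-fluorouridine is monitored. Compound-treated cells incubate 16 hr at 37 °C, then ONE-Glo is added for 30 min before luminescence reading.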
# TDP1 cell CPT: growth inhibition of DT40 Tdp1-/-;hTDP1 cells with camptothecin (screen for TDP1 inhibitors); AID 686979; 420,000 tested, 12% active; Potency, µM (top dose mostly 46.2 µM), for the others: at the top dose activity change, negative = growth inhibition, usual class: inhibitors; chicken DT40 Tdp1-/-;hTDP1 cells + 20 nM CPT, ATP luminescence, 48 h; note: nearly all actives have a fitted effect of over 55% in size
#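 Chicken DT40 Tdp1-/- cells stably complemented with human TDP1 were seeded at 400 cells/well in medium containing 20 nM camptothecin, exposed to pin-transferred compounds, and grown at 37 °C for at least 48 hr. Viability was read as ATP luminescence.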
# 12-LOX inh: blocks human arachidonate 12S-lipoxygenase | purified 12hLO, xylenol orange hydroperoxide absorbance | Potency, µM (highest dose often 108 µM), inactives show top-dose activity change, negative = inhibition, most hits filed as inhibitors | 580,000 tested, 1.1% active | AID 1671190
#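 Purified human 12hLO at 150 nM in 25 mM Hepes, 0.01% Triton X-100, pH 7.0, preincubated 15 min at room temperature with compound. Reaction started with 40 uM arachidonic acid, 30 min at room temperature. Hydroperoxide measured by Fe-xylenol orange, 573/405 nm absorbance ratio.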
# * marks the source's active call; other numbers are inactive results; i = inactive; ? = inconclusive; nt = no result shown; ! = not confirmed by another sample; [ ] = another dose, or the depositor's remark. Compounds with a hit are over-represented: about 15% of the library has one in this group of screens. Calls come from the whole dose curve; as a rule, active = well fitted curve in the direction sought with a large enough effect; inconclusive = small, poorly fitted or top-dose-only effect, or another doubt; inactive = no such curve, though single readings can be large; an effect the other way counts as inactive or inconclusive. % is set by controls: 0 for no effect and ±100 for the full control effect; potency is the fitted concentration of half-maximal effect.
SMILES,DT40 TDP1 no CPT,Gal4-VP16 FLuc,RORgamma inh,ELG1 DNA repair,TDP1 cell CPT,12-LOX inh
COc1ccc(-c2nc3c(c(=O)[nH]c(=O)n3Cc3ccccc3)n2C)cc1,-6.6%,5.2%,-3.9%,4.0%,-4.0%,362.9%
COC(=O)c1ccc(C(=O)OC)c(NC(=O)NCCn2c(-c3ccccc3)nc3ccccc32)c1,nt,nt,nt,nt,nt,-2.0%
Cc1ccc(C(CNC(=O)c2ccc(NC(=O)OC(C)(C)C)cc2)N2CCOCC2)o1 (centres undefined),nt,nt,nt,nt,nt,-23.0%
CC(C)C[C@H](NC(=O)c1nc[nH]c1C(=O)NCC(=O)OC(C)(C)C)C(=O)OCc1ccccc1,?,17.8µM*,3.98µM*,-2.7%,?,25.0%
COc1ccccc1NC(=S)NCc1ccc(Cl)cc1,?,8.91µM*,11.2µM*,-4.7%,-0.4%,11.2µM*
Cn1c(SCC(=O)NCc2ccccc2)ncc(C(=O)Nc2ccccc2)c1=O,?,nt,nt,13.4%,11.6µM*,3.4%
Cc1cccc(NC(=O)c2cc(-c3ccccn3)nc3ccccc23)c1C,13µM*,?,?,?,23.1µM*,-9.2%
CSc1oc(-c2ccc(F)cc2)nc1S(=O)(=O)c1ccc(Br)cc1,?,nt,nt,nt,?,-30.5%
Cc1cn2nc(C(=O)N3CCC(NC(=O)c4ccc(C)s4)CC3)cc2c(=O)[nH]1,nt,nt,nt,nt,nt,5.4%
Cc1ccccc1C(=O)N(Cc1nc(-c2ccc(Cl)cc2)no1)C(C)C,20.6µM*,nt,nt,nt,14.6µM*,?
NC(=O)COC(=O)[C@H](Cc1ccccc1)NS(=O)(=O)c1ccc2c(c1)OCCO2,?,nt,nt,-13.6%,-1.9%,-25.0%
CN1/C(=C/C(=O)COC(=O)CN2C(=O)C3CC=CCC3C2=O)C(C)(C)c2ccccc21 (centres undefined),16.4µM*,nt,nt,nt,?,-3.4%
CC(C)C[C@H](NC(=O)c1[nH]cnc1C(=O)N[C@@H](C)C(=O)OC(C)(C)C)C(=O)OC(C)(C)C,11.6µM*,?,6.31µM*,?,18.4µM*,5.0%
O=C1CCSc2ccc(Cl)cc2N1Cc1ccc(Cl)cc1,29.1µM*,-6.4%,?,10.4%,?,0.0%
O=C(Cn1ccc2cc(Cl)ccc21)N1CCOCC1,nt,nt,nt,nt,nt,2.9%
CC1CCCN(S(=O)(=O)c2ccc(C(=O)Nc3ccccc3-c3nc4ccccc4[nH]3)cc2)C1 (centres undefined),10.3µM*,-8.7%,-2.7%,?,18.4µM*,1.4%
Cc1ccc(NC(=O)c2cc(-c3ccc4c(c3)OCO4)on2)cc1,?,0.7%,-0.3%,?,?,2.0%
Cc1ccc(Cn2c(O)c(N=NC(=S)Nc3ccccc3F)c3cc(S(=O)(=O)N4CCOCC4)ccc32)cc1,2.06µM*,?,2µM*,?,3.66µM*,-5.8%
CC(=O)Nc1ccc(S(=O)(=O)N2CCC(n3cnc4cc(F)ccc43)CC2)cc1,?,0.9%,?,10µM*,?,0.0%
CCOC(=O)c1ccc(NC(=O)CN(Cc2ccc(Cl)cc2)S(C)(=O)=O)cc1,?,0.1%,32.7%,-0.9%,?,0.9%
COCC(=O)N1CC[C@H]2COC(=O)N2c2cc(F)ccc2C1,nt,nt,nt,nt,nt,-18.4%[176 µM]
COc1ccc(/C=C/c2sc3ccccc3[n+]2CCCCI)cc1OC,12.6µM*,nt,nt,nt,7.94µM*,nt
C=C(C)COc1ccc2c(C)c(CC(=O)OC)c(=O)oc2c1C,11.6µM*,?,?,?,18.4µM*,nt
COC(=O)[C@]1(C#N)[C@@H](c2ccccc2)C(=O)N(Cc2ccc(Cl)cc2)[C@@H]1c1ccc(OC)cc1,nt,nt,nt,nt,nt,2.9%
CC(=O)Nc1ccc(CNC2CCCc3ccccc32)cc1 (centres undefined),nt,nt,nt,nt,nt,-30.2%
SMILES,DT40 TDP1 no CPT,Gal4-VP16 FLuc,RORgamma inh,ELG1 DNA repair,TDP1 cell CPT,12-LOX inh
COc1ccccc1-c1ccc2ncnc(N3CCOCC3)c2c1,20.6µM*,?,?,nt,18.4µM*,-9.8%
N#C/C(=C\c1ccc(-c2ccccc2C(=O)O)o1)c1nc2ccccc2[nH]1,14.6µM*,-5.0%,5.3%,?,?,?
COc1cc(OC)cc(C(=O)NCC2CCCN(Cc3ccc(SC)cc3)C2)c1 (centres undefined),16.4µM*,-0.8%,-1.7%,-10.6%,?,-15.0%
CCCCn1c(N)c(N(CCC(C)C)C(=O)c2ccc([N+](=O)[O-])s2)c(=O)[nH]c1=O,?,nt,nt,-2.5%,23.1µM*,?
CC(C)C1COC(c2cccn2Cc2ccccc2Cl)=N1 (centres undefined),?,7.1%,?,2.5%,?,-2.7%
O=C(CSc1ccc2c(c1)OCCO2)N1CCN(c2ccccc2O)CC1,23.1µM*,nt,nt,?,23.1µM*,-7.7%
Cn1nc(C(C)(C)C)cc1C(=O)NCc1cc(F)cc2c1OCOC2,3.66µM*,3.55µM*,?,2.59µM*,9.2µM*,423.6%
CCOC(=O)C1C(=O)NC(SCC(=O)Nc2nccs2)=C(C#N)C1c1ccccc1OCC (centres undefined),13µM*,?,-16.6%,-16.4%,?,nt
COc1cccc(CC(=O)N2CC(c3nnc(-c4ccncc4)o3)C3(CCOCC3)C2)c1 (centres undefined),nt,nt,nt,nt,nt,42.5%
COc1ccc(C=CC(=O)c2ccc(OCc3ccccc3)c(OC)c2)cc1OC,18.4µM*,nt,nt,nt,25.9µM*,-4.0%
S=c1[nH]nc(-c2cc(-c3ccccc3)n[nH]2)n1/N=C/c1c(Cl)cccc1Cl,?,-9.6%,?,?,-9.8%,?
COC(=O)c1nc2n(n1)C(c1ccccc1F)C(C(=O)Nc1ccc(C)cc1C)=C(C)N2 (centres undefined),nt,nt,nt,nt,nt,-24.3%
COc1cccc(-c2cc(C(=O)NCc3ccco3)no2)c1,-22.8%,9.3%,?,?,5.2%,-14.0%
Cc1cc(Cl)ccc1NS(=O)(=O)c1c(C(=O)N2CCCCCC2)c(C)n(C)c1C,20.6µM*,nt,nt,nt,?,1.8%
O=C(CN1CCCCC1)Nc1nc(-c2ccc(Cl)cc2)cs1,-1.7%,-24.8%,0.0%,-3.3%,?,-0.2%
CCCn1nc(C(=O)NNC(=O)c2cc(S(=O)(=O)NC)ccc2Br)c2ccccc2c1=O,-11.3%,nt,nt,8.2µM*,-24.7%,-2.4%
COc1ccc(Cn2ccc3nc(C)c(C(=O)N4CCN(c5cc(C)ccc5C)CC4)cc3c2=O)cc1,23.1µM*,nt,nt,nt,20.6µM*,2.6%
CCCc1[nH]n(-c2ccc(F)cc2)c(=O)c1C=Nc1cccc(F)c1,6.51µM*,-13.4%,10.7%,-19.8%,6.51µM*,15.1%
CCC(C)N(C(=O)CSc1nc(-c2cccs2)nc2ccccc12)C1CCS(=O)(=O)C1 (centres undefined),16.4µM*,nt,nt,nt,?,-10.3%
COc1ccc(C(=O)NCCc2csc(-c3ccc(Cl)cc3)n2)c(OC)c1,23.1µM*,nt,nt,nt,?,?
CCOc1ccc(/C=C2\SC(=S)N(CCC(=O)N(CCO)c3ccccc3)C2=O)cc1,?,?,0.9%,-17.9%,?,10.7%
COc1ccc2c(CNCc3cccs3)c(C(=O)O)n(Cc3ccc(F)cc3Cl)c2c1,1.46µM*,nt,nt,nt,7.31µM*,-3.8%
COc1ccc(/C=C2\Sc3ccc(C(=O)NCC4CCCO4)cc3N(C)C2=O)cc1 (centres undefined),-17.9%,-9.6%,2.1%,-9.6%,?,-10.2%
CC1(C)CN(C(=O)c2ccc(Oc3ccccc3)o2)CC1(C)O (centres undefined),nt,nt,nt,nt,nt,13.2%
COCCNC(=O)NC(=O)CSc1nc(-c2ccco2)nc2ccccc12,nt,nt,nt,nt,nt,-6.7%
